Screening data: PubChem BioAssay, National Center for Advancing Translational Sciences (NCATS)
Compounds with a hit are over-represented: about 15% of the library has one in this group of screens.
Pf growth 48h = P. falciparum growth inhibition at 48 hours (one generation). AID 504832. Potency, µM (titrated, usually from 28.7 µM), inactives show top-dose activity change, negative = inhibition, actives largely listed as inhibitors. P. falciparum luciferase growth in erythrocytes, 48 h. hit rate 5.9% among 310,000; also: potency is read from the fitted curve at half-maximal effect; % is scaled to controls: 0 for no effect and ±100 for the full control effect
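Luciferase-expressing P. falciparum in infected erythrocytes (2% hematocrit, 0.1% parasitemia final) in RPMI 1640/0.5% Albumax were exposed to compound for 48 hours at 37 C, 5% CO2; growth read as luminescence.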
SARS PLP yeast = SARS-CoV PLP inhibition in yeast; S. cerevisiae expressing SARS-CoV PLpro, growth rescue; Potency, µM (highest dose often 32.9 µM), inactives show at the highest dose activity, positive = growth rescue, actives largely listed as activators; hit rate 0.19% among 330,000; calls by dose curve; also: potency is read from the fitted curve at half-maximal effect; 0% is about no effect; nearly all actives have a fitted effect of over 55% in size
HCV inhibitor = inhibitors of hepatitis C virus infection; Potency, µM (series often up to 41.8 µM), for inactives: top-dose activity change, negative = inhibition, most hits filed as inhibitors; Huh7.5.1 HCVcc-Cre infection, luciferase reporter, 44 h; hit rate 3.4% among 340,000; also: potency is read from the fitted curve at half-maximal effect; % is scaled to controls: 0 for no effect and ±100 for the full control effect
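Compounds are dispensed onto cells plated 4 h earlier at 1,000 per well, with HCVcc-Cre virus (about 0.5 moi) added next. Following 44 h of culture, luminescent signal is measured for 15 sec after 15 min with substrate at room temperature.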
HCMV antiviral = human cytomegalovirus inhibition; HFF cells, HCMV-luciferase reporter, 72 h; active compounds read low; activity change, negative = inhibition, % at 57.5 µM; hit rate 4.5% among 410,000; AID 1259415; in the data active = activity change below about -60%; inconclusive = no clear call, values can overlap the other calls; inactive = above about -39%; also: % is scaled to controls: 0 for no effect and ±100 for the full control effect
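HFF cells seeded 16 h at 37C, treated with compounds, infected with luciferase-reporter HCMV at MOI 1 PFU/cell; luciferase read at 72 h post infection, normalized to buffer-only and Salinomycin controls.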
Pf growth 96h = inhibits malaria parasite growth, 96 h; AID 504834; hit rate 6.9% among 320,000; Potency, µM (highest dose often 28.7 µM), for inactives: top-dose activity change, negative = inhibition, usual class: inhibitors; P. falciparum luciferase reporter growth, 96 h; also: potency is read from the fitted curve at half-maximal effect; % is scaled to controls: 0 for no effect and ±100 for the full control effect
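Delayed-death screen, second-generation endpoint: infected erythrocytes, 2% hematocrit, 0.05% parasitemia final; 96 hours at 37 C, 5% CO2; luciferase detection reagent; luminescence decrease equals reduced growth.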
Sm TGR inh = blocks Schistosoma mansoni thioredoxin glutathione reductase; Q962Y6; purified TGR, DTNB reduction, TNB absorbance 405 nm; hit rate 3% among 360,000; Potency, µM (titrated, usually from 114 µM), without a hit: top-dose activity change, negative = inhibition, hits mostly inhibitors; also: potency is read from the fitted curve at half-maximal effect; % is scaled to controls: 0 for no effect and ±100 for the full control effect; nearly all actives have a fitted effect of over 60% in size
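First, TGR (20 nM dispensed) and NADPH were mixed with compound. Second, a 15 min room-temperature incubation followed. Third, further NADPH and then DTNB were added to start the reaction. Finally, TNB absorbance was monitored kinetically.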
The depositor's hits bear a star; ? = inconclusive; . = no result given; [ ] = another dose, or the depositor's remark. Unless noted, calls follow the shape of the dose curve; as a rule, active = well fitted curve in the direction sought with a large enough effect; inconclusive = small, poorly fitted or top-dose-only effect, or another doubt; inactive = no such curve, though single readings can be large; an effect the other way counts as inactive or inconclusive.

SMILES	Pf growth 48h	SARS PLP yeast	HCV inhibitor	HCMV antiviral	Pf growth 96h	Sm TGR inh
Cc1ccc(S(=O)(=O)N/N=C/c2ccc(C(=O)O)cc2)cc1	30.5%	-0.5%	19.3%	-1.6	11.7µM*	0.0%
CC(C)c1nc(NCCN2CCOCC2)c(C#N)c2c1COC(C)(C)C2	?	-12.0%	?	-20.1	49.1%	10.0%
COC(=O)CCCC1=CC2=CC(=O)C(C)(OC(=O)c3cccs3)C(=O)C2=CN1c1ccc(OC)cc1 (stereo not drawn)	6.57µM*	0.0%	17.4%	-34.5	13.1µM*	-9.3%
C/C(Cn1nnc([N+](=O)[O-])n1)=N\NC(=O)c1ccccc1	?	8.7%	?	-24.3	14.7µM*	-16.5%
COc1ccc(-n2cc(-c3ccccc3)c3c(=O)[nH]cnc32)cc1	-24.6%	10.0%	0.8%	20.2	10.4µM*	-3.3%
COc1ccc(C(=O)N/N=C/c2cc3ccccc3[nH]c2=S)cc1	.	10.3%	-7.9%	29.8	13.1µM*	-26.5%
CN(CC(=O)NCCN1CCN(Cc2ccccc2)CC1)S(=O)(=O)c1cccc2nsnc12	?	1.0%	-22.1%	-3.2	0.6%	7.4%
COc1cc(Cl)c(NS(=O)(=O)c2ccc(-c3ccc(=O)[nH]n3)o2)c(OC)c1	18.5%	-5.2%	2.0%	-14.1	56.4%	?
CCNc1ccc(Br)cc(C(=O)/C=C/c2ccccc2Cl)c1=O	.	.	12.6µM*	-102.8*	.	.
COC(=O)C1=CN(c2cc(C)cc(C)c2)C=C(C(=O)OC)C1c1ccc(OC)c(O)c1	0.0%	-3.2%	?	11.4	?	-5.7%
CCCCNC(=O)c1nc2ccccc2nc1-c1ccc(F)c(F)c1	.	.	.	53.4	.	.
CC1CCN(Cc2cc(=O)oc3ccc4ccccc4c23)CC1	7.38µM*	-2.1%	-19.9%	-1.4	8.28µM*	11.3%
CC[C@]12c3[nH]c4cc(-c5ccco5)ccc4c3CCN1C(=O)[C@@H](CC(=O)NCc1cccc(C(F)(F)F)c1)C[C@@H]2C(=O)N1CCN(C(=O)c2ccco2)CC1	.	5.3%	?	-2.5	.	.
Cc1cccc(C)c1OCCCn1c(CCNC(=O)C2CCCCC2)nc2ccccc21	.	.	.	24.3	.	13.8%
COc1cccc(NCc2cc(=O)oc3cc(C)c(C(C)C)cc23)c1	?	-3.0%	10µM*	-26.4	?	0.0%
C[C@@H]1NS(=O)(=O)c2ccc(F)cc2O[C@@H]1c1ccccc1	.	.	.	26.9	.	.
CCN(CC)c1nc(-c2ccccn2)nc(-c2ccccc2)c1C#N	?	12.3%	6.31µM*	-93.2*	4.15µM*	-1.4%
N#Cc1ccc(-c2ccc(OCC(=O)Nc3cccnc3)cc2)cc1	3.1%	-6.1%	?	-68.8*	-4.4%	1.6%
COc1ccc(NS(=O)(=O)c2ccc(-n3cccn3)cc2)cc1OC	.	.	.	?	.	-2.4%
COc1ccc(Cl)cc1NC(=O)CC1CCCC1	15.9%	0.0%	?	?	-1.7%	-10.6%
COc1ccc(-c2nc(CSCC(=O)N3CCN(C)CC3)c(C)o2)cc1OC	.	3.1%	-4.8%	28.3	?	1.5%
COc1ccc(N(C(=O)/C=C\C(=O)Nc2ccc(C)cc2)C(C(=O)NCc2ccco2)c2ccc(C)cc2)cc1 (stereo not drawn)	.	.	.	-29.7	.	44.7µM*
O=C(O)c1cccc(-c2nc3ccccc3[nH]2)c1	197.1%	16.9%	24.8%	31.9	2.33µM*	-6.1%
O=C(COC(=O)CNC(=O)c1ccccc1)Nc1ccc(Cl)cn1	.	1.5%	-13.4%	-60.7*	.	.
COc1ccc2c(c1OC)C(=O)N1c3ccccc3SC21 (stereo not drawn)	226.2%	3.4%	20.2%	99.5	121.3%	-2.2%
SMILES	Pf growth 48h	SARS PLP yeast	HCV inhibitor	HCMV antiviral	Pf growth 96h	Sm TGR inh
CNc1cc(-c2cccc(N(C)C)c2)ncn1	.	.	.	93.6	.	.
O=C(NCc1ccccc1OC(F)(F)F)C1CCC(=O)N(CCc2ccccn2)C1 (stereo not drawn)	.	.	-15.9%	-10.3	.	.
COc1cc(CNn2nnnc2N)cc(Br)c1OCc1c(Cl)cccc1Cl	.	-6.1%	12.6µM*	-69.6*	?	-2.7%
C=C(C)C1CC=C(C)/C(=N/NC(=O)COc2ccc(C)cc2)C1 (stereo not drawn)	-6.7%	7.2%	5.1%	?	-8.4%	6.9%
Cc1ccc(C=NNc2nc3c([nH]2)c(=O)n(C)c(=O)n3C)cc1	.	.	-24.4%	15.1	.	.
Cc1c(Cc2ccccc2)c(=O)oc2c(C)c(OCC(=O)N[C@@H](Cc3ccccc3)C(=O)O)ccc12	10.7%	-5.9%	-1.3%	-2.3	?	0.0%
N#Cc1ccc(C23CC4(C2)[C@H](CN(CC2CCCCC2)[C@@H]4c2ccccc2)C3c2ccc(C(F)(F)F)cc2)cc1 (stereo partly drawn)	10.4µM*	-5.2%	.	48.1	?	-25.8%
NC(CC(=O)NC(c1ccccc1)(c1ccccc1)c1ccccc1)C(=O)O (stereo not drawn)	12.8%	0.4%	14.2%	-69.3*	8.3%	-0.4%
O=C(COc1ccccc1Cl)Nc1nc(-c2ccncc2)cs1	.	-8.1%	22.4µM*	8.3	.	.
O=C(O)CNS(=O)(=O)c1ccc(C2CCCCC2)cc1	3.5%[5.75 µM]	1.7%	18.4%	?	0.465µM*	7.2%
Cc1cc(C)c(Cn2c(=O)n(CCCCC(=O)NCc3ccccc3Cl)c(=O)c3ccccc32)c(C)c1	.	.	.	2.0	.	-0.9%
COC(=O)c1ccc2c(=O)n(CC3CCCO3)c(SCC(=O)Nc3ccc(OC)cc3OC)nc2c1 (stereo not drawn)	6.57µM*	0.4%	5.8%	20.5	?	2.2%
C/C(=N\Nc1cc(N2CCOCC2)nc(C)n1)c1cccc([N+](=O)[O-])c1	?	-2.5%	11.2µM*	-35.0	56.3%	-11.6%
O=C(CSc1nnc(-c2c[nH]c3ccccc23)o1)NCC1CCCO1 (stereo not drawn)	?	3.6%	-9.1%	64.9	?	0.4%
COc1ccccc1Nc1nc2c(S(=O)(=O)c3ccc(C(C)C)cc3)nnn2c2ccsc12	.	.	.	19.5	.	5.0%
COc1ccccc1NC(=O)CCn1cnc2onc(-c3ccc(F)cc3)c2c1=O	.	.	.	-0.3	.	9.4%
CCN(CC(=O)Nc1ccc(C(=O)Nc2ccc(OC)cc2)cc1)Cc1nc2ccccc2c(=O)[nH]1	?	0.2%	?	-0.5	?	15.9%
O=c1[nH]c2ccccc2c2oc(CCl)nc12	?	1.2%	-13.3%	0.0	5.8%	6.31µM*
